Assay results reported in PubChem BioAssay (Tox21).
Records with an inconclusive call do not appear. The source made the active and inactive calls. Unless noted, calls follow the shape of the dose curve; as a rule, active = well fitted curve in the direction sought with a large enough effect in the repeat runs; inconclusive = weak or mixed curves; inactive = no such curve, though single readings can be large; an effect the other way counts as inactive or inconclusive.

Assays:
[1] = qHTS assay to identify small molecule antagonists of the constitutive androstane receptor (CAR) signaling pathway - cell viability counter screen (AID 1224837); also: nearly all actives have a fitted effect of over 45% in size; also: potency is read from the fitted curve at half-maximal effect
Procedure, shortened: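 CITCO at 50 nM final was added alongside compounds (15 concentrations) to double-stable hCAR/CYP2B6-2.2kb HepG2 cells. Following 23 hr at 37 C, cell viability was quantified by CellTiter-Fluor fluorescence intensity.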

[2] = molecular target: Nuclear receptor subfamily 1 group I member 3 (Homo sapiens) (UniProt Q14994); test: qHTS assay to identify small molecule antagonists of the constitutive androstane receptor (CAR) signaling pathway (AID 1224838); also: nearly all actives have a fitted effect of over 40% in size; also: potency is read from the fitted curve at half-maximal effect
Procedure, shortened: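 Inhibition of CITCO-driven (50 nM final) CYP2B6 reporter expression is measured in HepG2 cells stably carrying hCAR. Fifteen compound concentrations are applied for 24 h at 37 C, followed by luciferase luminescence.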

[3] = qHTS assay to identify small molecule antagonists of the estrogen related receptor signaling pathway with the pleiotropic PPARgamma coactivator (PGC) from Tox21 10K library - cell viability counter screen (AID 1224840; active = well fitted cell-killing curve with a large enough effect in the repeat runs, not every such curve was filed as active; also: nearly all actives have a fitted effect of over 40% in size; also: potency is read from the fitted curve at half-maximal effect)
Procedure, shortened: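 Readout: fluorescence intensity from CellTiter-Fluor after 30 min at 37 C/5% CO2. Preceded by 17.5 h treatment of PGC/ERR cells with DMSO-dissolved compounds, added 6 h post-seeding.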

[4] = molecular target: Thyrotropin receptor (Homo sapiens) (UniProt P16473); test: qHTS assay to identify small molecule agonists of the thyroid stimulating hormone receptor (TSHR) signaling pathway (AID 1224843; calls by dose curve; also: nearly all actives have a fitted effect of over 45% in size)
Procedure, shortened: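 Agonist activity read as cAMP rise via d2/cryptate HTRF competition, 1 h room-temperature detection, in HEK293 cells expressing TSHR. Fifteen-point titrations, each run in triplicate, with a 30 min room-temperature incubation beforehand.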

[5] = qHTS assay to identify small molecule agonists of the hypoxia (HIF-1) signaling pathway - cell viability counter screen (AID 1224844; calls by dose curve; also: nearly all actives have a fitted effect of over 50% in size; also: potency is read from the fitted curve at half-maximal effect)
Procedure, shortened: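 In this counter screen, HRE-bla ME-180 cell viability after 17 hrs of compound exposure at 37C was read by CellTiter-Glo luminescence, multiplexed with the beta-lactamase reporter measurement.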

[6] = qHTS assay to identify small molecule agonists of H2AX (AID 1224845; active = well fitted activation curve with a large enough effect in the signal ratio in the repeat runs, not every such curve was filed as active; the % refers to the signal ratio)
Procedure, shortened: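 Phospho-H2AX Ser139 measured by HTRF (ex 320 nm; em 665 and 620 nm) after 24 hr antibody incubation. Compounds, 15 concentrations, 0.76% DMSO, were applied to CHO-K1 cells for 3hr at 37C before lysis.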

[7] = qHTS assay to identify small molecule agonists of the hypoxia (HIF-1) signaling pathway (AID 1224846; active = well fitted activation curve with a large enough effect in the signal ratio in the repeat runs, not every such curve was filed as active; the % refers to the signal ratio)
Procedure, shortened: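 ME-180 HRE-bla reporter cells; compounds in DMSO, 17 h at 37C; read-out beta-lactamase via CCF4-AM FRET.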

[8] = qHTS assay to identify small molecule agonists of H2AX - cell viability counter screen (AID 1224847; calls by dose curve; also: nearly all actives have a fitted effect of over 30% in size; also: potency is read from the fitted curve at half-maximal effect;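 as to activity change, negative = cytotoxicity: wild-type CHO-K1 cells; top concentration of the series differs between compounds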)
Procedure, shortened: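 Counter-screen for viability: CellTiter-Glo ATP luminescence read after 3 h compound treatment (15-point titration, 0.76% DMSO final) of CHO-K1 cells at 37C, with 30 min room-temperature reagent incubation.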

[9] = qHTS assay to identify small molecule antagonists of the estrogen related receptor (ERR) signaling pathway from Tox21 library (AID 1224848); also: nearly all actives have a fitted effect of over 50% in size; also: potency is read from the fitted curve at half-maximal effect
Procedure, shortened: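 Luciferase luminescence (ONE-Glo, 30 min room temperature) was the read-out. Cells of the NTP-supplied ERR line, 2,000 per well, were given 6 h at 37 C before compound addition in DMSO and 18 h exposure at 37 C.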

[10] = qHTS assay to identify small molecule agonists of the estrogen related receptor (ERR) signaling pathway from Tox21 library (AID 1224849; calls by dose curve; also: nearly all actives have a fitted effect of over 15% in size); conditions: ERR reporter cell line, ONE-Glo luciferase, 18 h; at 92.4 µM (top of the series) unless noted
Procedure, shortened: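 Luciferase activity in ERR pathway reporter cells served as the agonist readout; exposure lasted 18 h at 37 C, with ONE-Glo detection after 30 min at room temperature.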

[11] = qHTS RealTime-Glo MT Cell Viability Assay in HepG2 cells - 24 hour (AID 1224867); also: nearly all actives have a fitted effect of over 50% in size
Procedure, shortened: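 HepG2 cells (600/well) were dispensed with RealTime-Glo reagents, incubated 5 h at 37 °C, then treated with compounds in DMSO for up to 40 h. Nonlytic NanoLuc luminescence reflecting viable cells was read at each stated time point.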

[12] = qHTS RealTime-Glo MT Cell Viability Assay in HEK293 cells - 32 hour (AID 1224868); also: nearly all actives have a fitted effect of over 50% in size; also: potency is read from the fitted curve at half-maximal effect; as to activity change, negative = cytotoxic: top concentration of the series differs between compounds
Procedure, shortened: (§1)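 HEK293 cells seeded with NanoLuc/prosubstrate reagent, rested 5 h at 37 C, then dosed and kept at 37 C up to 40 h. Nonlytic real-time luminescence from viable cells read at 0, 8, 16, 24, 32 and 40 h.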

[13] = A CellTox Green Cytotoxicity Assay to monitor cytotoxicity in HEK293 cells - 0 hour (AID 1224869); also: nearly all actives have a fitted effect of over 50% in size
Procedure, shortened: (§2)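 Real-time, in one plate: 600 HEK293 cells/well with dead-cell DNA dye, pinned compound after 5 h, 37 C incubation over 40 h; viable cells give no appreciable fluorescence.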

[14] = qHTS RealTime-Glo MT Cell Viability Assay in HepG2 cells - 40 hour (AID 1224870); also: nearly all actives have a fitted effect of over 50% in size; also: potency is read from the fitted curve at half-maximal effect
Procedure, shortened: (§3)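 Real-time viability: cells seeded at 600 per well together with NanoLuc and cell-permeant prosubstrate, compounds added after 5 h incubation. Luminescence tracked at 0, 8, 16, 24, 32 and 40 h of exposure.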

[15] = A CellTox Green Cytotoxicity Assay to monitor cytotoxicity in HEK293 cells - 40 hour (AID 1224871); also: nearly all actives have a fitted effect of over 45% in size; also: potency is read from the fitted curve at half-maximal effect
Procedure, shortened: as §2

[16] = qHTS RealTime-Glo MT Cell Viability Assay in HepG2 cells - 8 hour (AID 1224873); also: nearly all actives have a fitted effect of over 55% in size; also: potency is read from the fitted curve at half-maximal effect
Procedure, shortened: as §3

[17] = qHTS assay to identify small molecule antagonists of the estrogen related receptor signaling pathway with the pleiotropic PPARgamma coactivator (PGC) from Tox21 10K library (AID 1224841; call rule not given here; also: potency is read from the fitted curve at half-maximal effect)
Procedure, shortened: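 One-Glo luminescence, measured after half an hour at room temperature, quantified reporter output of PGC/ERR cells. These had been plated at 2,000 per well, incubated 6 h, dosed with compounds in DMSO, then kept 18 h at 37 C.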

[18] = qHTS RealTime-Glo MT Cell Viability Assay in HEK293 cells - 16 hour (AID 1224872); also: nearly all actives have a fitted effect of over 50% in size; also: potency is read from the fitted curve at half-maximal effect; as to activity change, negative = cytotoxicity: top concentration of the series differs between compounds
Procedure, shortened: as §1

[19] = molecular target: Nuclear receptor subfamily 1 group I member 3 (Homo sapiens) (UniProt Q14994); test: qHTS assay to identify small molecule agonists of the constitutive androstane receptor (CAR) signaling pathway (AID 1224839); also: nearly all actives have a fitted effect of over 15% in size; also: potency is read from the fitted curve at half-maximal effect
Procedure, shortened: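 Luminescent ONE-Glo read-out after 24 hr, 37 C exposure of double-stable HepG2-CYP2B6-hCAR reporter cells to a 15-point compound series, in the presence of 0.75 uM PK11195 (final).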

[20] = qHTS assay to identify small molecule agonists of the estrogen related receptor signaling pathway with the pleiotropic PPARgamma coactivator (PGC) from Tox21 10K library (AID 1224842); also: nearly all actives have a fitted effect of over 15% in size
Procedure, shortened: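 Luminescence from One-Glo (30 min, room temperature) measured after PGC/ERR cells had 18 h at 37 C with pinned compound (23 nL in DMSO). Cells had been seeded at 2,000 per well and pre-incubated 6 h.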
% is scaled to controls: 0 for no effect and ±100 for the full control effect.

Nuclear receptor subfamily 1 group I member 3 (Homo sapiens), sequence (Q14994 whole entry, looked up): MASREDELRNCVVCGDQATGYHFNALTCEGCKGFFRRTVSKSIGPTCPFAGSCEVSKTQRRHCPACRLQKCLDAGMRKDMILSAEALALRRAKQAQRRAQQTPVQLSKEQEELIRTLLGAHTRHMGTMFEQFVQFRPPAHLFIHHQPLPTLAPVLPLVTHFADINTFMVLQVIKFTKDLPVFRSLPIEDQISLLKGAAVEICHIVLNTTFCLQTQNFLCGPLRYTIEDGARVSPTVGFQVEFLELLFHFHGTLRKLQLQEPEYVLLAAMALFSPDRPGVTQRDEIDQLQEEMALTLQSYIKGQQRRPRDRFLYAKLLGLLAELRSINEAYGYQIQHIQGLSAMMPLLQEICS
Thyrotropin receptor (Homo sapiens), sequence (P16473 whole entry, looked up): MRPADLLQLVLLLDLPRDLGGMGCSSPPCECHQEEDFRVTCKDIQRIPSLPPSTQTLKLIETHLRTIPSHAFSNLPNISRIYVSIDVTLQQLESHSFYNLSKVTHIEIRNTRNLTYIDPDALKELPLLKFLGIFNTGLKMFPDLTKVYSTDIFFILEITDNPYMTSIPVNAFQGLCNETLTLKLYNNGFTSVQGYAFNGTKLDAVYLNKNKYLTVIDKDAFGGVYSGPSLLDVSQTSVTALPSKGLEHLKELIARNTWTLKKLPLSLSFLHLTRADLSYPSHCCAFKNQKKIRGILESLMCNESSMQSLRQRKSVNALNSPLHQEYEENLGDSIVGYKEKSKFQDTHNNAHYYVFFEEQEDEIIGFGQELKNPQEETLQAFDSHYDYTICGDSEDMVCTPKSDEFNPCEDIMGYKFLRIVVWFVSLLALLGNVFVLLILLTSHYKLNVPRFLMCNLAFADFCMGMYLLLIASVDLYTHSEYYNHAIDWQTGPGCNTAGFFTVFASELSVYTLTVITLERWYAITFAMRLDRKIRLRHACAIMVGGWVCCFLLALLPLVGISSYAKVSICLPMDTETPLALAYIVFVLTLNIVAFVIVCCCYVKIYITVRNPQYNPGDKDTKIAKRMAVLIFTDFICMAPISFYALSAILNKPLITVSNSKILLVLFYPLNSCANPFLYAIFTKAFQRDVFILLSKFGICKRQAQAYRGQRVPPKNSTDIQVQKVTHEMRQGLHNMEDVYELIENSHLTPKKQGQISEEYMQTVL

COC(=O)c1ccc([N+](=O)[O-])cc1
inactive: Potency [1] | Potency [2] | Potency [3] | Potency [4] | Potency [5] | Potency [6] | Potency [7] | Potency [8] | Potency [9] | activity change, positive = activation [10] 1.35% | Potency [11] | Potency [12] | Potency [13] | Potency [14] | Potency [15] | Potency [16]

CCCOC(=O)c1ccc(O)cc1
active: activity change, positive = activation [10] 17.7%
inactive: Potency [1] | Potency [2] | Potency [3] | Potency [17] | Potency [4] | Potency [6] | Potency [8] | Potency [9] | Potency [11] | Potency [13] | Potency [14] | Potency [15] | Potency [16]

COc1cc(C(C)C)ccc1C
inactive: activity change, negative = cytotoxicity [1] 1.68% [at 19 µM] | activity, negative = inhibition [2] -11.9% [at 19 µM] | viability change, negative = cytotoxic [3] -28.8% [at 19 µM] | activation [4] 6.84% [at 19 µM] | activity change, negative = cytotoxicity [5] 21.3% [at 15.8 µM] | activation (H2AX phosphorylation) [6] 0.221% [at 31.6 µM] | activation [7] -0.0499% [at 15.8 µM] | activity change, negative = cytotoxic [12] 4.56% [at 15.8 µM] | cytotoxicity [13] -0.495% [at 15.8 µM] | activity change, negative = cytotoxic [14] 19.4% [at 15.8 µM] | cytotoxicity increase [15] -5.42% [at 15.8 µM] | activity change, negative = cytotoxicity [18] -1.07% [at 15.8 µM] | viability change, negative = cytotoxic [16] -7.86% [at 15.8 µM]

Cc1cc(Br)ccc1NC(=O)CCl
active: Potency [1] 54.5 µM | Potency [2] 68.6 µM | Potency [3] 15.4 µM | Potency [17] 6.11 µM | Potency [9] 15.4 µM | Potency [12] 24.5 µM | Potency [14] 43.6 µM | Potency [18] 38.9 µM
inactive: Potency [4] | Potency [8] | activity change, positive = activation [10] -79.8% | Potency [13]

CCCCCCCCCC[N+](C)(CCCCCCCCCC)CCC[Si](OC)(OC)OC
inactive: Potency [1] | Potency [2] | Potency [19] | Potency [13]
active: Potency [5] 54.9 µM | Potency [8] 50.5 µM | Potency [12] 27.5 µM | Potency [14] 43.6 µM | Potency [15] 43.6 µM | Potency [16] 49 µM

CCOc1nc(F)cc2nc(S(=O)(=O)Nc3c(Cl)cccc3C(=O)OC)nn12
inactive: Potency [1] | Potency [2] | Potency [3] | Potency [4] | Potency [6] | Potency [7] | Potency [8] | Potency [11] | Potency [12] | Potency [13] | Potency [14] | Potency [15] | Potency [18] | Potency [16]

CCn1c2ccccc2c2ccccc21
active: Potency [19] 27.3 µM
inactive: Potency [1] | Potency [2] | Potency [3] | Potency [4] | Potency [5] | Potency [7] | Potency [8] | Potency [11] | Potency [12] | Potency [13] | Potency [14] | Potency [16]

c1ccc(-c2ccc(C(c3ccccc3)n3ccnc3)cc2)cc1 (stereo not drawn)
active: Potency [17] 29.8 µM | Potency [9] 23.7 µM | Potency [12] 30.1 µM
inactive: Potency [1] | Potency [2] | Potency [3] | Potency [20] | Potency [4] | Potency [5] | activity change, positive = activation [10] -54.4% [at 42.5 µM] | Potency [11] | Potency [13] | Potency [14] | Potency [16]

N#Cc1ccc(C/C(=N/NC(=O)Nc2ccc(OC(F)(F)F)cc2)c2cccc(C(F)(F)F)c2)cc1
inactive: Potency [1] | Potency [2] | Potency [19] | Potency [3] | Potency [4] | Potency [6] | Potency [12] | Potency [13] | Potency [18] | Potency [16]

CC(C)(C)c1ccc(OC2CCCCC2O)cc1 (stereo not drawn)
active: Potency [19] 27.3 µM | Potency [8] 71.3 µM
inactive: Potency [1] | Potency [2] | Potency [3] | Potency [4] | Potency [5] | Potency [7] | Potency [11] | Potency [13] | Potency [14] | Potency [16]

O=C1CCC/C=C\CCCCCCCCCC1
active: Potency [19] 27.3 µM
inactive: Potency [1] | Potency [2] | Potency [3] | Potency [11] | Potency [12] | Potency [13] | Potency [14] | Potency [18] | Potency [16]

CCCC(C)C=O (stereo not drawn)
inactive: Potency [1] | Potency [2] | Potency [3] | Potency [17] | Potency [4] | Potency [5] | Potency [7] | Potency [8] | Potency [9] | activity change, positive = activation [10] 4.95% | Potency [12] | Potency [13] | Potency [14] | Potency [15] | Potency [18] | Potency [16]

CCC(O)CO (stereo not drawn)
inactive: Potency [1] | Potency [2] | Potency [3] | Potency [4] | Potency [5] | Potency [7] | Potency [11] | Potency [12] | Potency [13] | Potency [14] | Potency [15] | Potency [18] | Potency [16]

O=C(c1ccccc1)c1ccc(Cl)cc1
inactive: Potency [1] | Potency [2] | Potency [3] | Potency [4] | Potency [5] | Potency [7] | Potency [8] | Potency [12] | Potency [13] | Potency [14] | Potency [16]

CCOC(=O)[C@H](C)O
inactive: Potency [1] | Potency [2] | Potency [19] | Potency [3] | Potency [5] | Potency [6] | Potency [7] | Potency [8] | Potency [12] | Potency [13] | Potency [14] | Potency [15] | Potency [18] | Potency [16]

Clc1nc(C(Cl)(Cl)Cl)c(Cl)c(Cl)c1Cl
inactive: Potency [1] | Potency [19] | Potency [8] | activity change, positive = activation [10] -54% | Potency [12] | Potency [13] | Potency [16]
active: Potency [2] 54.5 µM | Potency [5] 4.9 µM | Potency [14] 54.9 µM

Oc1ccc2c(c1)CCC2
inactive: Potency [1] | Potency [2] | Potency [3] | Potency [17] | Potency [20] | Potency [6] | Potency [7] | Potency [8] | Potency [9] | activity change, positive = activation [10] 7.55% | Potency [11] | Potency [12] | Potency [13] | Potency [14] | Potency [15] | Potency [18] | Potency [16]

CCOC(=O)[C@H](O)[C@@H](O)C(=O)OCC
inactive: Potency [1] | Potency [2] | Potency [19] | Potency [3] | Potency [5] | Potency [7] | Potency [8] | Potency [11] | Potency [12] | Potency [13] | Potency [14] | Potency [15] | Potency [18] | Potency [16]
